# Bioassay records as filed in PubChem BioAssay.
# The list is not random: actives were taken first. Their share in the collection is about 7.5%.
# NPC1 promoter act – qHTS Assay for NPC1 Promoter Activators; Huh7 NPC1 promoter luciferase reporter, 24 h; Potency, µM (top dose mostly 9.22 µM), hits mostly activators; hit rate 2.4% among 320,000; AID 485313, 2010; note: nearly all actives have a fitted effect of over 60% in size
#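 Luminescence read-out of NPC1 promoter-driven luciferase in stably transfected Huh7 cells; compounds delivered in DMSO and left 24 h at 37C, 5% CO2, qHTS titration format.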
# SMN2 splice up – qHTS Assay for Enhancers of SMN2 Splice Variant Expression | HEK293 SMN2-luciferase splicing reporter, luminescence, 30-36 h | Potency, µM (highest dose often 46.1 µM), usual class: activators | AID 1458, 2008 | hit rate 2.8% among 210,000; note: nearly all actives have a fitted effect of over 55% in size
#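 HEK293 cells carry an SMN2 […]–luciferase reporter in which exon 7 inclusion puts luciferase in frame. Cells were plated 10-12 h before compound addition, then incubated 30-36 h at 37C. ONE-Glo luminescence was read; sodium butyrate at 4.5 mM final served as control.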
# Rab9 promoter act – qHTS Assay for Rab9 Promoter Activators; hit rate 2.8% among 320,000; Huh7 Rab9 promoter-luciferase reporter, luminescence, 24 h; AID 485297, 2010; Potency, µM (top dose mostly 9.22 µM), hits mostly activators; note: nearly all actives have a fitted effect of over 60% in size
#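 Promoter activation is measured as luciferase luminescence in Huh7 cells stably transfected with a Rab9 promoter–luciferase construct, following 24 h compound exposure at 37 °C and 10 min reagent incubation at ambient temperature.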
# FLuc counter – qHTS profiling assay for firefly luciferase inhibitor/activator using purifed enzyme and Km concentrations of substrates (counterscreen for miR-21 project); Luciferin 4-monooxygenase (Photinus pyralis), P08659; purified FLuc, Km substrates, luminescence inhibition; Potency, µM (top dose mostly 57.5 µM), hits mostly inhibitors; hit rate 6.9% among 360,000; AID 588342, 2011; note: nearly all actives have a fitted effect of over 55% in size
# Target sequence (P08659 whole entry, looked up): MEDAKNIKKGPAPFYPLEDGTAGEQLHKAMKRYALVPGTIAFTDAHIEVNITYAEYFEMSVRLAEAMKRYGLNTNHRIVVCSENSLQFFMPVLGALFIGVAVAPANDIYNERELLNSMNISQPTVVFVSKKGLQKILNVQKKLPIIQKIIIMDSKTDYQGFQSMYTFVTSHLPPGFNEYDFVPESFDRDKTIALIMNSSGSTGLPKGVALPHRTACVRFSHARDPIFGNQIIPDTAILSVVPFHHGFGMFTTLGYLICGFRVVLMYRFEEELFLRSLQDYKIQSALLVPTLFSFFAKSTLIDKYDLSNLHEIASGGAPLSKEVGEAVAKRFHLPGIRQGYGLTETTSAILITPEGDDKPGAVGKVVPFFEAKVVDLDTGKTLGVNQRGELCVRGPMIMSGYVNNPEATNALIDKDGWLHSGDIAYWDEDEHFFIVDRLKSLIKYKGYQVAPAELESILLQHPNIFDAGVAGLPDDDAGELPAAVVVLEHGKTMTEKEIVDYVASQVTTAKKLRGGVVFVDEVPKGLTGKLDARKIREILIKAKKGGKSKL
#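 Purified P. pyralis luciferase (10nM final) with 10uM D-luciferin and 10uM ATP (Km levels) in 50mM Tris acetate pH 7.5, 10mM Mg acetate, 0.01% Tween-20, 0.05% BSA; qHTS 6-point titration, ~60 µM downward; luminescence read.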
# ELG1 genotox – qHTS screen for small molecules that induce genotoxicity in human embryonic kidney (HEK293T) cells expressing luciferase-tagged ELG1 | HEK293T ELG1-luciferase reporter, luminescence, 16 h | Potency, µM (top dose mostly 46 µM), actives largely listed as activators | hit rate 1.3% among 330,000; note: nearly all actives have a fitted effect of over 60% in size
#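 Screening used a luciferase reporter fused to human ELG1 in HEK293T cells. Luminescence was read on a CCD plate imager after 16 hr exposure and 30 min ONE-Glo incubation.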
# Hits are given with their value; – = inactive; ? = inconclusive; · = no result given; ! = not active in a repeat; [ ] = dose if it differs, or a comment. Calls come from the whole dose curve; as a rule, active = well fitted curve in the direction sought with a large enough effect; inconclusive = small, poorly fitted or top-dose-only effect, or another doubt; inactive = no such curve, though single readings can be large; an effect the other way counts as inactive or inconclusive.
SMILES,NPC1 promoter act,SMN2 splice up,Rab9 promoter act,FLuc counter,ELG1 genotox
CC(=O)Oc1ccc(/C=N/NC(=S)Nc2ccccc2)cc1,3.16µM,11.2µM,3.98µM,?,9.2µM
COc1ccccc1C(=O)Nc1ccc(OCC(=O)N2CC(C)CC(C)C2)cc1 (configuration not stated),–,·,–,11µM,–
Cc1cc(C=C2C(=O)c3ccccc3C2=O)c(C)n1-c1cccc(C(=O)O)c1,–,–,2.5µM,4.8µM,–
C=CCOC(=O)C1=C(C)NC2(O)c3ccccc3C(=O)C12O (configuration not stated),–,–,–,–,–
COC(C(=O)Nc1ccc(Cl)cc1C)c1ccccc1 (configuration not stated),–,–,–,–,–
Cc1ccc2c(c1)C(=O)C(=O)N2Cc1ccc(Br)cc1,·,·,·,·,–
COCCCNc1ncnc2sc3c(c12)CCC(C)C3 (configuration not stated),–,–,–,?,–
CCC(CC)C(=O)Nc1nc2c(s1)CC(C)CC2 (configuration not stated),·,·,·,–,·
O=C(N=Nc1ccc(NOC(=O)c2ccccc2Br)cc1)c1ccccc1O,?,–,?,8.5µM,–
COc1cccc(NC(=O)CN(C)S(=O)(=O)c2ccc3nc(C)sc3c2)c1,·,–,·,–,·
O=C(O)c1ccc(NC(=O)c2ccccc2NC(=O)c2cccc(F)c2)cc1,–,·,–,?,–
CCCCCOc1ccc(CN2CCOCC2)cc1Cl,3.16µM,?,3.55µM,6.75µM,14.1µM
Cc1ccc(C)c(NC(=O)Cn2c(=O)oc3cc(S(=O)(=O)NCc4ccccc4)ccc32)c1,·,–,·,?,·
Cc1sc2nc(C3CC3)nc(N3CCN(C(=O)c4ccc(Cl)cc4)CC3)c2c1C,–,·,–,–,–
COc1ccc(/C=C/C(=O)c2ccc3c4c(cccc24)CC3)cc1,–,·,–,15.1µM,–
CC(C)c1ccc(NC(=O)Nc2cnccn2)cc1,?,·,?,6.7µM,?
COc1ccccc1Nc1ccc(C(=O)NC2CCCCC2)cn1,–,–,–,13µM,?
C(=C\c1ccco1)/c1ccc2ccccc2n1,?,·,4µM,1.2µM,?
CCN(C(=O)COC(=O)c1ccc2ccccc2c1)c1c(N)n(Cc2ccccc2)c(=O)[nH]c1=O,–,·,–,–,–
Cc1ncc(CO)c(CO)c1O,–,–,–,–,–
Fc1ccccc1Nc1nc2c(s1)CCc1ccccc1-2,?,?,3.16µM,1.9µM,8.2µM
CCN(CC)C(=O)c1cn(C)c(=O)c2cc(OC)c(OC)cc12,–,–,–,–,–
COc1ccccc1-c1nc(=S)c(C(C)=O)c(C)[nH]1,–,·,–,–,–
CCC(C)Sc1ccc(-c2nc3ccc(C)cn3c2NCc2ccccc2)cc1OC (configuration not stated),–,·,–,15µM,–
Cc1cc(C)c2nc(NNC(=O)c3cc(=O)c4ccccc4o3)sc2c1,–,·,–,13.5µM,–
SMILES,NPC1 promoter act,SMN2 splice up,Rab9 promoter act,FLuc counter,ELG1 genotox
CSc1nnc(NC(=O)Cc2coc3cc(C)ccc23)s1,·,–,·,–,·
O=C(O)CCCC/C=C\C[C@@H](O)/C=C/C=C/C=C\[C@@H](O)CCCC(=O)O,·,–,·,·,·
C[N+](C)(C)c1nc(N)nc2c1ncn2[C@H]1O[C@@H](CO)[C@@H](O)[C@H]1O,·,–[9.22 µM],·,·,·
O=C(COC(=O)/C=C/c1ccc(Cl)cc1)NC1CCCC1,–,·,–,–,–
Cc1ccc(C(=O)N/C(=C/c2ccco2)C(=O)NCCc2c[nH]c3ccccc23)cc1,–,–,–,15µM,–
COc1ccc(C(=O)N/N=C/c2cccnc2)cc1,?,·,–,15µM,?
CCOC(=O)CC(=O)CSC1=C(C#N)C(c2ccccc2OC)CC(=O)N1 (configuration not stated),–,–,–,–,–
Cc1ccc(C(=O)NC2(O)C(=O)c3ccccc3C2=O)cc1C,–,·,–,2.39µM,–
Cc1ccc(-c2nc(C)c(CCNC(=O)c3ccco3)s2)cc1,·,·,·,17µM,·
Oc1ccc(-c2csc(Nc3ccccn3)n2)c(O)c1,1.8µM,·,3.2µM,4.8µM,9.2µM
O=C1N=C(N2CCN(c3ccccc3)CC2)S/C1=C/c1cccs1,–,–,–,?,–
